M1 PAM = human M1 muscarinic receptor positive allosteric modulators, primary screen, CHO-K1 cells, Fluo-8 calcium fluorescence, 1536-well | Muscarinic acetylcholine receptor M1 (Homo sapiens), P11229 | CHO-K1 hM1, ACh EC20; 0% = ACh EC20, 100% = maximal ACh | activation, % at 3 µM | hit rate 0.088% among 360,000; in the data active = activation above about 19%, passing the limit was not always enough
Target sequence (P11229 whole entry, looked up): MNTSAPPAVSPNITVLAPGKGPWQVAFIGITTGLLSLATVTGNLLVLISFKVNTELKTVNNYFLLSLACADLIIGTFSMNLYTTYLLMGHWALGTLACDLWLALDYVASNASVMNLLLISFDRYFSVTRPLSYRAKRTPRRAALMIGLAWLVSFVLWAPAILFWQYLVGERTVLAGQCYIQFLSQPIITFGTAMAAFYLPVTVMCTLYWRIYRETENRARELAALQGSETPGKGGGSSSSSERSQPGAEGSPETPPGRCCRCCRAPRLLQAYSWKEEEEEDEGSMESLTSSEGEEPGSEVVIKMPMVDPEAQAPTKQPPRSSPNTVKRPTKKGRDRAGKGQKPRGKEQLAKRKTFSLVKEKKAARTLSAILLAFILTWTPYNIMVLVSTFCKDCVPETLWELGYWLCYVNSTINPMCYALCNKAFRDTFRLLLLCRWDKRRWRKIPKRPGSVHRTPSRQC
M1 PAM parental = nonselective calcium activators in parental CHO-K1 cells, primary screen, counter-screen for M1 PAM project, cell-based, Fluo-8 calcium fluorescence, full deck, 1536-well; hit rate 0.02% among 360,000; activation, % at 3 µM; ATP EC20; 0% at ATP EC20, 100% at ATP max; AID 602247, 2012;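 active = activation above the run cutoff, the mean activation of all test compounds plus 3 SD, cut at about 40% in these data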;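 note: peak over basal fluorescence ratio in a 140 s read after ATP addition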
M1 ag parental = counter-screen for M1 agonists: effect in parental CHO-K1 cells; Fluo-8 calcium fluorescence; scaled to maximal ATP response, vehicle zero; activation, % at 3 µM; hit rate 0.48% among 360,000; AID 602248, 2012; in the data active = activation above about 15%;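 note: untransfected CHO-K1 host cells lacking M1 receptor as counterscreen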
CHRM1 agonist = human M1 muscarinic receptor agonists, primary screen, Fluo-8 calcium fluorescence, CHO-K1 cells, HTS | Muscarinic acetylcholine receptor M1 (Homo sapiens), P11229 | CHO-K1 hM1, agonist mode; 0% DMSO, 100% acetylcholine EC100 | activation, % at 3 µM | hit rate 0.33% among 360,000;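 active = activation above the run's mean compound activation plus 3 SD, cut at about 16% in these data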;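 note: peak over basal fluorescence ratio within a 140 s kinetic read after compound addition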
CHO-K1 Ca antag = M1 antagonist counterscreen hit in parental CHO-K1 cells; ATP-induced calcium, Fluo-8 fluorescence; inhibition, % at 3 µM; hit rate 0.6% among 360,000;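 active = inhibition above a per-plate cutoff, the plate's mean sample inhibition plus 3 SD, cut at about 24% in these data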;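 note: 0% = DMSO plus EC80 ATP and 100% = DMSO alone without ATP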
CHRM1 antagonist = human M1 muscarinic receptor antagonists, primary screen, CHO-K1 cells, Fluo-8 calcium fluorescence, 1536-well. Muscarinic acetylcholine receptor M1 (Homo sapiens), P11229. AID 588852, 2011. inhibition, % at 3 µM. hit rate 1.3% among 360,000. CHO-K1 hM1, ACh EC80 antagonist;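 active = percent inhibition above its own plate's cutoff, namely the mean of that plate's compound wells plus 3 SD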;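 note: peak over basal fluorescence ratio during 140 s after agonist addition; 0% = ACh EC80 plus DMSO and 100% = DMSO alone without agonist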
The depositor's hits bear a star; · = no result given. Rows were chosen to be rich in hits. Some 2.3% of all compounds tested hit in one or more screens of this group.

SMILES | M1 PAM | M1 PAM parental | M1 ag parental | CHRM1 agonist | CHO-K1 Ca antag | CHRM1 antagonist
CCCCCCNCc1ccc(Br)cc1 | -3 | 9 | 2 | 16* | 4 | -11
Cc1ccc(Cl)cc1N1CCN(c2cccc[n+]2C)CC1 | -19 | 14 | 4 | -6 | -3 | 48*
N#Cc1cc([N+](=O)[O-])ccc1NC(=O)COC(=O)CN1C(=O)C2CCCCC2C1=O (stereo not drawn) | -4 | 21 | 5 | 3 | 6 | 4
CC1=C(C(=O)OC2CCCCCC2)C(c2ccc(C)o2)C2=C(CCCC2=O)N1 (stereo not drawn) | 11 | -3 | 0 | 6 | 13 | -5
CC(C)(C)NCc1cc(Cl)ccc1OCc1ccccc1F | 1 | 16 | 15* | -8 | 3 | 3
O=[N+]([O-])c1ccccc1N(S(=O)(=O)c1ccccc1)S(=O)(=O)c1ccccc1 | -5 | 11 | 0 | -1 | -11 | 3
CSc1ccc(CN2CCC(C)(Oc3cccc(C#N)c3)C2)cc1 (stereo not drawn) | -29 | 20 | 0 | -9 | -7 | 36*
CNC(=O)/C(=C\c1ccc2c(c1)OCO2)NC(=O)c1ccc(Br)cc1 | 2 | 8 | 0 | -8 | -6 | 4
Cc1ccc(/C=C/C(=O)O)cc1S(=O)(=O)NCc1ccco1 | 6 | 5 | 10 | -7 | 10 | -9
CC1C(=O)N(Cc2cn(Cc3ccco3)nn2)CCS(=O)(=O)N1Cc1ccc(-c2ccc(Cl)cc2)cc1 (stereo not drawn) | -1 | -11 | 0 | -5 | 28* | -4
Cn1c(=O)c([N+](=O)[O-])c(NCc2ccc3c(c2)OCO3)c2ccccc21 | 7 | 7 | 2 | -6 | -6 | -7
CCOc1ncccc1C(=O)Nc1ccc(C)cn1 | 16 | 20 | 4 | -1 | -6 | -15
CN(C)CC#CCOC(c1ccccc1)c1ccccc1 | -20 | -6 | 0 | 7 | -12 | 80*
C=CCC(=O)NC1CC(C)(C)Cc2c1cnn2-c1ccccc1C (stereo not drawn) | 2 | 13 | 1 | -5 | -7 | -5
CCC(=O)c1ccc(OCC(=O)Nc2nc(C)cs2)cc1 | 4 | 7 | 2 | 1 | -5 | -10
C=CCn1c(SCC(=O)NCc2ccco2)nc2ccccc2c1=O | -33 | -13 | 0 | -13 | 23 | 100*
CCn1c(=O)c(C(=O)NNC(=O)c2cccc(Cl)c2)c(O)c2ccccc21 | -13 | -3 | 22* | 21* | 3 | 23
CCCC[C@@H]1CNCCN1CCc1cc(C(F)(F)F)cc(C(F)(F)F)c1 | -27 | 10 | 0 | -12 | -6 | 34*
CCOC(=O)C1CCCN(C2CCN(Cc3nc(-c4ccccc4)no3)CC2)C1 (stereo not drawn) | -22 | 11 | 1 | 42* | -1 | 42*
CN(C)S(=O)(=O)c1ccc(Cl)c(NC(=O)CN2C(=O)NC3(CCc4ccccc43)C2=O)c1 (stereo not drawn) | 5 | 3 | 1 | -3 | -17 | 1
COc1ccc(NC(=S)NC(=O)Cc2ccccc2)cc1 | 5 | 12 | 10 | -1 | -1 | -10
Cc1c(C(=O)NCCC2=CCCCC2)oc2ccc(S(=O)(=O)N3CCC4(CC3)OCCO4)cc12 | -12 | 2 | 5 | -1 | 12 | 35*
Cc1ccc2sc(NC(=O)CN3C(=O)CCC3=O)nc2c1C | 6 | -6 | 1 | 0 | 29* | 0
Cc1cc(OCCCn2ccnc2)cc(C(C)C)c1 | -15 | 4 | 4 | -7 | -2 | 26
Cc1ccc(C2(c3ccccc3)NC(=O)N(CC(=O)NC3(C#N)CCCC3)C2=O)cc1C (stereo not drawn) | 11 | 7 | 0 | -9 | -1 | -12
SMILES | M1 PAM | M1 PAM parental | M1 ag parental | CHRM1 agonist | CHO-K1 Ca antag | CHRM1 antagonist
Cc1ccc(C(C(=O)NCc2ccccc2)N(Cc2cccs2)C(=O)c2ccc3c(c2)OCCO3)cc1 (stereo not drawn) | -17 | 13 | 10 | -2 | 13 | 33*
COc1ccccc1CNc1nc(NCc2cccc(OC)c2OC)c2sccc2n1 | -24 | 11 | 9 | 0 | -5 | 32
Fc1ccc(/C=C2\CCCC3=C2Nc2ncnn2C3c2ccc(F)cc2)cc1 (stereo not drawn) | -8 | 3 | 5 | 2 | 19 | 32*
Cc1ccc(OC(=O)CCS(=O)(=O)c2ccc(C)cc2)cc1 | 25* | 2 | 0 | -2 | -9 | -27
C[C@H](CO)N1C[C@H](C)[C@@H](CN(C)S(=O)(=O)c2ccc(C#N)cc2)OCc2cn(nn2)CCCC1=O | 0 | 21 | 1 | -5 | -21 | -3
COc1ccc(OC)c(/C=N/NC(=O)CCN2CCN(C(c3ccccc3)c3ccccc3)CC2)c1 | -26 | 15 | 0 | -11 | 1 | 48*
NS(=O)(=O)c1ccc(CNC(=O)c2cc(-c3cccnc3)nc3ccc(Br)cc23)cc1 | 18 | 13 | 0 | 2 | -6 | -12
Cc1cc(C)c(OCC(=O)NCC(c2ccco2)N2CCCCC2)c(C)c1 (stereo not drawn) | -16 | -14 | 0 | -9 | -3 | 10
CS(=O)(=O)N1CCN(c2ccccc2NC(=S)NC(=O)c2ccccc2[N+](=O)[O-])CC1 | -25 | 1 | 7 | -1 | 7 | 29*
Cc1ccccc1NC(=O)N1CCC(NC(=O)C2CCCCC2)CC1 | 16 | -2 | 0 | -6 | -4 | -14
COCCSc1ccccc1C(=O)Nc1ccc(Cl)cn1 | 12 | 21 | 1 | -6 | -9 | -11
C(#CCN1CCCC1)CC(c1ccccc1)c1ccccc1 | -32 | 3 | 7 | -13 | -8 | 100*
CCOC(=O)C1=CCN(S(=O)(=O)c2ccccc2C)C1c1ccc(Br)cc1 (stereo not drawn) | -5 | 14 | 2 | -1 | 7 | 8
CCn1c(=O)c(C(=O)Nc2nc3ccccc3[nH]2)c(O)c2ccccc21 | -12 | 9 | 2 | 5 | 20 | 51*
CCOC(=O)C1(CC2CC2)CCN(Cc2cn(C)c3ccccc23)CC1 | -24 | 13 | 3 | -11 | 4 | 32*
O=C(Cc1ccccc1)N1CCc2ccccc21 | 8 | 14 | 0 | -7 | -5 | -5
COc1ccccc1C(=O)O/N=C1/CCCc2c1ccc(OC)c2[N+](=O)[O-] | -5 | 15 | 3 | -1 | -5 | 5
CCOC(=O)C(C#N)(Cc1ccc2ccccc2n1)Cc1ccc2ccccc2n1 | -13 | 5 | 6 | 0 | -10 | 10

From PubChem
